Compounds without any hit were thinned out: in the full panel of roughly 83,000, 20% have a hit.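 Plates (96-well) were seeded with cells, treated with compound at one concentration, and incubated for 48 hours before percent growth was determined.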 Active and inactive are the calls of the source.
Test system: OVCAR-4 ovarian
Test: NCI-60 one-dose screen, 48 h (100 = growth as untreated, 0 = no growth, -100 = all killed)
Details: 10 µM unless noted
Description: Growth inhibition of the OVCAR-4 human tumor cell line is measured as a screen for anti-cancer activity. Cells are grown in 96 well plates and exposed to the test compound for 48 hours. Compounds are tested at a single concentration, which is 10^-5 M for most compounds. The reported endpoint is percent growth (GI% or GIPRCNT), where numbers from 0 - 100% represent growth inhibition, and numbers from -100% - 0 represent cell death. For example, a value of 40 represents 60% growth inhibition. A value of 0 means no net growth occurred over the course of the experiment. A value of -40 indicates 40% of cells at the beginning of the experiment died by the end of the experiment. A value of -100 means all cells are dead at the end of the experiment.
NCI-60 Human Tumor Cell Lines Screen was performed using the standard one-dose NCI protocol, which is described in more detail at https://dtp.cancer.gov/discovery_development/nci-60/default.htm.
Compounds with GIPRCNT values below 10 were considered active. Activity score was based on GIPRCNT using the following formula: […]
Score is 0 for GIPRCNT values of 100 or above, 50 for GIPRCNT values of 0, and 100 for GIPRCNT values of -100.

Row | Structure (SMILES) | growth
1 | Clc1ccc(COC(Cn2ccnc2)c2ccc(Cl)cc2Cl)cc1 (stereo not given) | 54% (inactive)
2 | CCCc1cc(O)c2c3c(c(=O)oc2c1)CN(C)CC3 | 56.3% (inactive)
3 | COC(=O)[C@@H](C)C[C@H](Cc1ccccc1)NC(=O)c1csc([C@@H](C[C@H](C(C)C)N(C)C(=O)[C@@H](NC(=O)[C@H]2CCCCN2C)c2ccc(F)cc2)OC(C)=O)n1 | 48.4% (inactive)
4 | COC(=O)[C@@H](C)C[C@H](Cc1ccc(F)cc1)NC(=O)c1csc([C@@H](C[C@H](C(C)C)N(C)C(=O)[C@@H](NC(=O)[C@H]2CCCCN2C)C2CC2)OC(C)=O)n1 | 46% (inactive)
5 | Cc1ccc(C(=O)NCCCOc2ccc(N)cc2Cl)cc1S(=O)(=O)F | 97.5% (inactive)
6 | COC1=CC(=O)O[C@@H](/C=C/c2ccc3c(c2)OCO3)C1 | 112% (inactive)
7 | Nc1c(F)cc(-c2nc3cc(F)ccc3[se]2)cc1F | 48.9% (inactive)
8 | CC1=C(CCCOC(=O)[C@H](N)CC(C)C)C2=C(C)C3(CC3)[C@@](C)(O)C(=O)C2=C1 | 4.85% (active)
9 | COc1ccc2nc(NC(=O)COc3cc(/C=C\c4cc(OC)c(OC)c(OC)c4)ccc3OC)sc2c1 | 49% (inactive)
10 | Cc1cc(NC(=O)NCc2ccc(N3C(N)=NC(N)=NC3(C)C)cc2)ccc1S(=O)(=O)F | 39.2% (inactive)
11 | CC[C@H](C)[C@H](NC(=O)NC(C)(C)C)C(=O)N(C)[C@H](C[C@@H](OC(C)=O)c1nc(C(=O)N[C@@H](Cc2ccccc2)C[C@H](C)C(=O)OC)cs1)C(C)C | 36.2% (inactive)
12 | CC[C@H](C)[C@H](NC(=O)C12CC(NC(C)=O)(C1)C2)C(=O)N(C)[C@H](C[C@@H](OC(C)=O)c1nc(C(=O)N[C@@H](Cc2ccccc2)C[C@H](C)C(=O)OC)cs1)C(C)C | 43.3% (inactive)
13 | N/C(=N/N=C/c1ccncc1)N[N+](=O)[O-] | 103% (inactive)
14 | CC(=O)ONc1ccc([N+](=O)[O-])c(C(F)(F)F)c1 | 98.2% (inactive)
15 | Oc1ccc2c3c1OC1[C@@H](O)CC[C@@]4(O)[C@@H](C2)N(CC2CCC2)CC[C@]314 (stereo not given in full) | 98.2% (inactive)
16 | CN1CC(=O)N(O)C1(C)c1cccnc1 (stereo not given) | 111% (inactive)
17 | O=C(O)C(Cl)(Cl)C(F)(F)F | 104% (inactive)
18 | ClCCN(CCCl)c1ccc(/C=N\N=C\c2ccc(N(CCCl)CCCl)cc2)cc1 | 53% (inactive)
19 | CN(C)C1C(=O)C(C(N)=O)=C(O)C2(O)C(=O)C3=C(O)c4c(O)cccc4C(C)(O)C3CC12.[Cl][Sb]([Cl])[Cl] (stereo not given) | 44.2% (inactive)
20 | CNC(=O)Oc1cccc(C(F)(F)F)c1 | 114% (inactive)

Row | Structure (SMILES) | growth
21 | ClC1=C(Cl)C(Cl)(C2(Cl)C(Cl)=C(Cl)C(Cl)=C2Cl)C(Cl)=C1Cl | -30.2% (active)
22 | COc1ccc(C(=O)c2sc3nc4c(cc3c2N)N2CCC4CC2)cc1OC | 85.7% (inactive)
23 | Fc1ccc2c(c1)c(-c1nc(-c3c[nH]c4ncccc34)cs1)cn2CCCCN1CCCCC1 | -23.8% (active)
24 | CNC(=O)Oc1ccc(N(C)C)cc1C(C)C | 85.9% (inactive)
25 | Cc1c(O)c(CN(CCCl)CCCl)cc(CN(CCCl)CCCl)c1O | 83.9% (inactive)
26 | C=CC[Se]C(=O)c1ccccc1OC(C)=O | -36% (active)
27 | COC(=O)[C@@H](C)C[C@H](Cc1ccccc1)NC(=O)c1csc([C@@H](C[C@H](C(C)C)N(C)C(=O)[C@@H](NC(=O)C23CC(NC(C)=O)(C2)C3)C2CC2)OC(C)=O)n1 | 77.7% (inactive)
28 | C=CC[n+]1ccc(-c2cc[n+](CC=C)cc2)cc1 | 37.6% (inactive)
29 | CC[C@H](C)[C@H](NC(=O)[C@H]1CCCCN1C)C(=O)N(C)[C@H](C[C@@H](OC(C)=O)c1nc(C(=O)N[C@@H](Cc2ccccc2)C[C@H](C)C(=O)OC)cs1)C(C)C | 51.5% (inactive)
30 | Cn1cc(-c2csc(-c3cn(CCCCN4CCCCC4)c4ccccc34)n2)c2cccnc21 | 82.3% (inactive)
31 | Nc1ccc2c(c1)Cc1cc(Br)ccc1-2 | 99.9% (inactive)
32 | COC(=O)[C@H](Cc1ccccc1)NC(=O)c1csc([C@@H](C[C@H](C(C)C)N(C)C(=O)[C@@H](NC(=O)[C@H]2CCCCN2C)C2CC2)OC(C)=O)n1 | 49.7% (inactive)
33 | Clc1ccc2nnnn2n1 | 37.8% (inactive)
34 | COc1cc([C@@H]2c3cc4c(cc3[C@H](OC(C)=O)[C@H]3COC(=O)[C@H]23)OCO4)cc(OC)c1OC | 41.3% (inactive)
35 | COc1ccc2c(c1)c(C1(O)CC(CSC#N)OC1=O)cn2C(=O)c1ccc(Cl)cc1 (stereo not given) | 101% (inactive)
36 | O=C1OCCC1Br (stereo not given) | 107% (inactive)
37 | Nc1cc2nc3ccccc3nc2cc1N | 84% (inactive)
38 | CO[C@H](C(=O)O)[C@@H]1Cc2cc3cc(OC4CC(OC5CC(O)C(O)C(C)O5)C(O)C(C)O4)c(C)c(O)c3c(O)c2C(=O)[C@H]1OC1CC(OC2CC(OC3CC(C)(O)C(O)C(C)O3)C(O)C(C)O2)C(O)C(C)O1 (stereo not given in full) | 19.7% (inactive)
39 | C=C(C)[C@@]12OC3(/C=C/C=C/CCCCC)O[C@@H]1[C@@H]1[C@@H]4O[C@]4(CO)[C@@H](O)[C@]4(O)C(=O)C(C)=C[C@H]4[C@@]1(O3)[C@H](C)[C@H]2OC(=O)c1ccccc1 | 72.2% (inactive)
40 | COC(=O)C12CC(NC(=O)c3csc([C@@H](C[C@H](C(C)C)N(C)C(=O)[C@@H](NC(=O)[C@H]4CCCCN4C)C4CC4)OC(C)=O)n3)(C1)C2 | 43.5% (inactive)

— PubChem BioAssay (NCI)
